Experiment [1] is described as follows: qHTS for Activators of Parkin Expression: LOPAC Validation Assay (FLuc Reporter) (AID 720573;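 also: 0% = DMSO and 100% = positive control compounds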). Put shortly:
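A neuronal cell line harbouring FLuc and NLuc reporters behind the Parkin promoter was exposed to compounds for 24 h. Firefly luciferase signal, measured after 10 min with detection reagent, was scaled to DMSO and positive-control wells.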
(In qHTS, concentration-response curves come from the screen itself.)

Experiment [2] deals with T1, Hexokinase-4 (Homo sapiens) + Glucokinase regulatory protein (Homo sapiens) (UniProt P35557+Q14397). The experiment can be described thus: qHTS assay for inhibitors of recombinant human GCK-GKRP interaction: Diaphorase-coupled assay (AID 743205). In short, it runs like this:
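Inhibitors of the GCK–GKRP complex relieve GKRP suppression of GCK, detected through a G6PDH–diaphorase cascade reducing resazurin. Human GST-GCK and FLAG-GKRP are used at 10 nM with 5 mM glucose and 0.4 mM ATP.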

The target of experiment [3] is T1, Hexokinase-4 (Homo sapiens) + Glucokinase regulatory protein (Homo sapiens). The experiment can be described thus: qHTS assay for inhibitors of recombinant human GCK-GKRP interaction: ADP-Glo assay (AID 743206).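 Also: plate controls were DMSO plus enzyme for no effect and no enzyme for full effect.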 In short, it runs like this: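 Pin-transferred compounds meet a 15 nM GST-GCK/15 nM FLAG-GKRP/2 uM S6P mix (dispense concentrations). ATP is then added to 0.4 mM final with 5 mM glucose, and the reaction runs 60 min at room temperature. ADP is quantified luminescently.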

For experiment [4] the target is unchanged. The experiment can be described thus: qHTS assay for inhibitors of recombinant human GCK-GKRP interaction: HTRF assay (AID 743207).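 Also: 0% = DMSO with GCK present and -100% = DMSO wells lacking GCK.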 In short, it runs like this: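 Steps: dispense GCK–GKRP complex (5 nM each, GST- and FLAG-tagged) with 2 uM S6P; pin in compounds; add XL665/Eu-cryptate-labelled antibodies; incubate 60 min at room temperature; read time-resolved FRET at 665 and 615 nm.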

A short description of experiment [5]: qHTS Assay for Identifying Gametocytocidal Compounds (AID 743244). Also: potency is read from the fitted curve at half-maximal effect.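 As to max response: % is scaled to controls: 0 for no effect and ±100 for the full control effect; actives lower the fluorescent signal which means gametocytes are killed.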 The note with it: P. falciparum 3D7 stage III-V gametocytes, alamarBlue, 72 h; max response: stronger effect = lower value. In short, it runs like this: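 Late gametocytes (III–V), P. falciparum 3D7; 72 h drug, then 24 h alamarBlue; resazurin reduction read by fluorescence.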

Values without a mark were called inactive. Results filed as inconclusive are left out. The source made the active and inactive calls. Calls follow the shape of the dose curve; as a rule, active = well fitted curve in the direction sought with a large enough effect; inconclusive = small, poorly fitted or top-dose-only effect, or another doubt; inactive = no such curve, though single readings can be large; an effect the other way counts as inactive or inconclusive.

T1 sequence (P35557 whole entry, looked up): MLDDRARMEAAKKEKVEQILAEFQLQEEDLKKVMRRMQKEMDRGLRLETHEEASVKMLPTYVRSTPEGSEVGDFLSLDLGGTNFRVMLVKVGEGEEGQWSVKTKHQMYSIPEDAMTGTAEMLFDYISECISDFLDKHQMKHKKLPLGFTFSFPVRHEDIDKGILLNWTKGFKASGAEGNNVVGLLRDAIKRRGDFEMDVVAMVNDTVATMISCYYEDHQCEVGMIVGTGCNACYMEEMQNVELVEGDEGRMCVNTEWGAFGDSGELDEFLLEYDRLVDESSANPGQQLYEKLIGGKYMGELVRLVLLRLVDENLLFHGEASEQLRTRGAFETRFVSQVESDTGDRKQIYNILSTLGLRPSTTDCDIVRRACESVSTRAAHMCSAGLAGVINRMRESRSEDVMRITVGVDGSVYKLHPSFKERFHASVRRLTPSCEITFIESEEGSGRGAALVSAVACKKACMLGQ
T1 sequence (Q14397 whole entry, looked up): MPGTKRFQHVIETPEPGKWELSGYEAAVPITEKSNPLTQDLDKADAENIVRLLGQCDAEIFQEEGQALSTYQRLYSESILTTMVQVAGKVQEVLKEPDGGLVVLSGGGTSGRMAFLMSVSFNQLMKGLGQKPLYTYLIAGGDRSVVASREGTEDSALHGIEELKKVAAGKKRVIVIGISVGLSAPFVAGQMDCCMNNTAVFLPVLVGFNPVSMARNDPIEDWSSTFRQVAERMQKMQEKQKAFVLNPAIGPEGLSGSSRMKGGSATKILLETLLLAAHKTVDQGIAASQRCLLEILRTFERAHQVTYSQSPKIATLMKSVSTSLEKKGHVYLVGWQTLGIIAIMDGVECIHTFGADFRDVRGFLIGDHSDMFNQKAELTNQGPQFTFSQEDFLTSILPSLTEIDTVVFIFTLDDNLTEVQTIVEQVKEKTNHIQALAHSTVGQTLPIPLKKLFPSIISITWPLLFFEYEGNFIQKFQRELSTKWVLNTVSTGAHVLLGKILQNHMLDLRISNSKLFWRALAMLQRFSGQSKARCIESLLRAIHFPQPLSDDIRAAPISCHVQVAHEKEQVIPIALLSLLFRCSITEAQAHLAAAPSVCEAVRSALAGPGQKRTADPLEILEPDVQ

Turning to `Nc1ccc(CCN2CCN(c3cccc(C(F)(F)F)c3)CC2)cc1`, the compound was called inactive in experiment [1], in experiment [3] and in experiment [4]. The Potency entry in experiment [2] is “inactive”. In addition, the max response in experiment [5] was 14.5%.
Consider `C[C@@H]1O[C@@H](O[C@H]2C[C@@H](O)[C@]3(CO)[C@@H]4C(CC[C@]3(O)C2)[C@@]2(O)CC[C@H]([C@@H]3COC(=O)C3)[C@@]2(C)C[C@H]4O)[C@H](O)[C@H](O)[C@H]1O` (stereo not given in full), for which the compound was classed as inactive in experiment [1], in experiment [3] and in experiment [4]. The Potency entry in experiment [2] is “inactive”. The max response in experiment [5] was 22.5%.
Take `C[N+](C)(C)CCOC(=O)CBr`: the compound was called inactive in experiment [1], in experiment [3] and in experiment [4]. Moreover, the Potency result in experiment [2] was “inactive”. The max response in experiment [5] was 20.4%.
For the compound `C[C@H](N)Cc1cccc(C(F)(F)F)c1`, the compound was classed as inactive in experiment [1], in experiment [3] and in experiment [4]. Further, the Potency entry in experiment [2] was “inactive”. Further, in experiment [5], the max response was 11.9%.
As to `COc1ccc2[nH]c3c(c2c1)CCNC3`, the compound was classed as inactive in experiment [1], in experiment [3] and in experiment [4]. The Potency entry in experiment [2] is “inactive”. Also, the max response in experiment [5] is -9.37%.
Regarding `COc1ccc2[nH]cc(CCN)c2c1`, the outcome in experiment [1], in experiment [3] and in experiment [4] was inactive. Also, in experiment [2], the Potency result is “inactive”. Moreover, the max response in experiment [5] is 15.8%.
Regarding `N[C@@H](Cn1oc(=O)[nH]c1=O)C(=O)O`, the outcome in experiment [1], in experiment [3] and in experiment [4] was inactive. Also, in experiment [2], the Potency result was “inactive”. Also, the max response in experiment [5] is 11.5%.
Regarding `C[Se]C[C@H](N)C(=O)O`, the outcome in experiment [1], in experiment [3] and in experiment [4] was inactive. The Potency result in experiment [2] was “inactive”. Besides, the max response in experiment [5] is -6.02%.
With `CC(N)Cc1c[nH]c2ccc(OCc3cccs3)cc12` (stereo not given), the outcome in experiment [1], in experiment [3] and in experiment [4] was inactive. Also, the Potency result in experiment [2] is “inactive”. For the same compound, the Potency in experiment [5] was 1410 nM (active).
For the compound `CN1CCC(c2c[nH]c3ccc(O)cc23)CC1`, the result in experiment [1], in experiment [3] and in experiment [4] was inactive. The Potency entry in experiment [2] is “inactive”. Also, the max response in experiment [5] is 11.9%.
Take `CC(N)[C@H](O)c1ccc(O)c(O)c1` (stereo not given in full): the outcome in experiment [1], in experiment [3] and in experiment [4] was inactive. Besides, the Potency entry in experiment [2] is “inactive”. The max response in experiment [5] was 7.97%.
`C[N+]1(C)CCOC(O)(c2ccc(-c3ccc(C4(O)C[N+](C)(C)CCO4)cc3)cc2)C1` (stereo not given): the result in experiment [1], in experiment [3] and in experiment [4] was inactive. In addition, in experiment [2], the Potency result was “inactive”. Moreover, the max response in experiment [5] is 5.92%.
On to `CCCN1CCc2cccc3c2[C@H]1Cc1ccc(O)c(O)c1-3`, for which the compound was classed as inactive in experiment [1], in experiment [3] and in experiment [4]. Further, in experiment [2], the Potency result was “inactive”. The Potency in experiment [5] was 2820 nM (active).
As for `O=[N+]([O-])c1cc(O)c(O)c([N+](=O)[O-])c1`, the outcome in experiment [1], in experiment [3] and in experiment [4] was inactive. Besides, in experiment [2], the Potency result is “inactive”. Besides, in experiment [5], the max response is -6.67%.
`CCN(CCCl)Cc1ccccc1Br`: the compound was classed as inactive in experiment [1], in experiment [3] and in experiment [4]. Besides, the Potency entry in experiment [2] was “inactive”. Besides, the max response in experiment [5] is -1.83%.
In the case of `C[N+]1(C)C2CCC1CC(OC(=O)c1c[nH]c3ccccc13)C2` (stereo not given), the outcome in experiment [1], in experiment [3] and in experiment [4] was inactive. For the same compound, the Potency result in experiment [2] was “inactive”. Also, the max response in experiment [5] is -2.89%.
Regarding `COc1cc(CC(C)N)c(OC)cc1I` (stereo not given), the call in experiment [1], in experiment [3] and in experiment [4] was inactive. Further, the Potency entry in experiment [2] was “inactive”. Also, the max response in experiment [5] was 3.52%.
For `NC(=O)c1cc(N2CC2)c([N+](=O)[O-])cc1[N+](=O)[O-]`, the result in experiment [1], in experiment [3] and in experiment [4] was inactive. For the same compound, the Potency result in experiment [2] was “inactive”. The max response in experiment [5] was 5.78%.
In the case of `NC(C(=O)O)c1cc(=O)[nH]o1` (stereo not given), the result in experiment [1], in experiment [3] and in experiment [4] was inactive. In experiment [2], the Potency entry was “inactive”. For the same compound, the max response in experiment [5] is 7.64%.
`COC(=O)N1CCN(C(=O)Cc2ccc(Cl)c(Cl)c2)C(CN2CCCC2)C1` (stereo not given): the compound was called inactive in experiment [1], in experiment [3] and in experiment [4]. The Potency result in experiment [2] was “inactive”. Further, the max response in experiment [5] was 14.6%.
In the case of `N[C@@H](CCl)C(=O)O`, the outcome in experiment [1], in experiment [3] and in experiment [4] was inactive. In addition, the Potency entry in experiment [2] is “inactive”. Further, in experiment [5], the max response is 3.64%.
As to `CP(=O)(O)C1=CCNCC1`, the call in experiment [1], in experiment [3] and in experiment [4] was inactive. Moreover, the Potency result in experiment [2] is “inactive”. The max response in experiment [5] is 6.19%.
For `C=CCN1CCC23c4c5ccc(O)c4O[C@H]2C(=O)CC[C@@]3(O)C1C5` (stereo not given in full), the outcome in experiment [1], in experiment [3] and in experiment [4] was inactive. Further, the Potency entry in experiment [2] is “inactive”. For the same compound, in experiment [5], the max response is 7.07%.
Consider `CC(C)NP(=O)(NC(C)C)OP(=O)(NC(C)C)NC(C)C`, for which the outcome in experiment [1], in experiment [3] and in experiment [4] was inactive. Also, the Potency result in experiment [2] was “inactive”. Further, in experiment [5], the max response was 7.64%.
Turning to `OCc1cnc[nH]1`, the compound was called inactive in experiment [1], in experiment [3] and in experiment [4]. Further, the Potency result in experiment [2] was “inactive”. In addition, in experiment [5], the max response is 26.7%.
With `Cc1c2ccncc2c(C)c2c1[nH]c1ccccc12`, the outcome in experiment [1], in experiment [3] and in experiment [4] was inactive. In addition, the Potency result in experiment [2] was “inactive”. Also, the Potency in experiment [5] is 1780 nM (active).
Consider `CCOC(=O)c1ncn2c1[C@@H]1CCCN1C(=O)c1cc(OC)ccc1-2`, for which the compound was called inactive in experiment [1], in experiment [3] and in experiment [4]. The Potency result in experiment [2] is “inactive”. Further, the max response in experiment [5] was -1.18%.
For `CCCN(CCC)C1Cc2cc(OC)c(OC)cc2C1`, the result in experiment [1], in experiment [3] and in experiment [4] was inactive. Also, in experiment [2], the Potency result was “inactive”. For the same compound, in experiment [5], the max response is 13.4%.
For `C[C@@H]1[C@@H]2Cc3ccc(O)cc3[C@@]1(C)CCN2CC1CC1`, the call in experiment [1], in experiment [3] and in experiment [4] was inactive. Besides, the Potency entry in experiment [2] was “inactive”. Further, the max response in experiment [5] is 29.7%.
Consider `CCCN(CCC)C1CCc2cccc(O)c2C1` (stereo not given), for which the result in experiment [1], in experiment [3] and in experiment [4] was inactive. Also, the Potency entry in experiment [2] was “inactive”. The max response in experiment [5] is 13.2%.
In the case of `CCCCCCCCCCCCCC(=O)O[C@@H]1[C@@H](C)[C@@]2(O)[C@@H](C=C(CO)C[C@@]3(O)C(=O)C(C)=C[C@@H]23)C2C(C)(C)[C@@]21OC(C)=O` (stereo not given in full), the compound was classed as inactive in experiment [1], in experiment [3] and in experiment [4]. For the same compound, the Potency result in experiment [2] is “inactive”. Also, in experiment [5], the max response is -2.77%.

Values taken from PubChem BioAssay (NCATS).
